Screening data (PubChem)
AmpC inh detg: qHTS Inhibitors of AmpC Beta-Lactamase (assay with detergent). AmpC hydrolysis of nitrocefin, absorbance 480 nm, 0.01% Triton. Potency, µM (titrated, usually from 114 µM), for inactives: at the top dose activity change, negative = inhibition, hits mostly inhibitors. 370,000 compounds, 0.041% hits. P00811;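 further: 0% = no-compound wells and -100% = no-enzyme wells; nearly all actives have a fitted effect of over 25% in size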
Target sequence (P00811 whole entry, looked up): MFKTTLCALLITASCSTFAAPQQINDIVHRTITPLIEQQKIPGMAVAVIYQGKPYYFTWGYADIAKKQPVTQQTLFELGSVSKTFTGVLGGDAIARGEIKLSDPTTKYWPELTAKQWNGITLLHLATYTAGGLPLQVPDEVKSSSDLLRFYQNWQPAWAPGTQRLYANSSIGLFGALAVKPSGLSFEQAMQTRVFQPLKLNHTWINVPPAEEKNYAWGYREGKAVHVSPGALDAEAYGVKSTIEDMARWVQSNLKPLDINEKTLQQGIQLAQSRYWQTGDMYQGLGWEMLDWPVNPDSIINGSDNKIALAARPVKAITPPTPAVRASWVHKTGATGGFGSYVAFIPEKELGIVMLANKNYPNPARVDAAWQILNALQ
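AmpC (5.3 nM in the dispensed reagent) in 20 mM phosphate pH 7.0 with 0.01% (detergent screen) or 0.0001% Triton X-100 was preincubated with compounds for 15 min at room temperature. Nitrocefin was then added from an 800 uM solution, and hydrolysis was followed at 480 nm.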
AmpC inh no detg: qHTS Inhibitors of AmpC Beta-Lactamase (assay without detergent) | 330,000 compounds, 0.52% hits | AID 485341, 2010 | P00811 | Potency, µM (titrated, usually from 57.1 µM), for inactives: top-dose activity change, negative = inhibition, actives largely listed as inhibitors | AmpC nitrocefin hydrolysis, absorbance 480 nm, 0.0001% Triton;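 further: plate controls were no compound for no effect and no enzyme for full effect; nearly all actives have a fitted effect of over 20% in size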
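AmpC (5.3 nM in the dispensed reagent) in 20 mM phosphate pH 7.0 with 0.01% (detergent screen) or 0.0001% Triton X-100 was preincubated with compounds for 15 min at room temperature. Nitrocefin was then added from an 800 uM solution, and hydrolysis was followed at 480 nm.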
Sm TGR block: qHTS Assay for the Inhibitors of Schistosoma Mansoni Peroxiredoxins. 360,000 compounds, 3% hits. Potency, µM (highest dose often 114 µM), for inactives: top-dose activity change, negative = inhibition, most hits filed as inhibitors. purified TGR, DTNB reduction, TNB absorbance 405 nm. Schistosoma mansoni thioredoxin glutathione reductase (TGR), Q962Y6; further: nearly all actives have a fitted effect of over 60% in size
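First, TGR (20 nM dispensed) and NADPH were mixed with compound. Second, a 15 min room-temperature incubation followed. Third, further NADPH and then DTNB were added to start the reaction. Finally, TNB absorbance was monitored kinetically.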
* = called active by the depositor; [ ] = remark or other dose. This is a sample that favours compounds with a hit; in the whole collection about 3.3% have one here. The call rests on the fitted dose curve; in most records, active means well fitted curve in the direction sought with a large enough effect; inconclusive means small, poorly fitted or top-dose-only effect, or another doubt; inactive means no such curve, though single readings can be large; an effect the other way counts as inactive or inconclusive. Unless noted, on the % scale 0 is the no-effect control and ±100 the full control effect; potency means the concentration at half of the fitted maximal effect.

Screening O=C1NC(Cc2ccc(O)cc2)c2nc3ccc(Cl)cc3c(=O)n2-c2ccc(Cl)cc21 (configuration not stated) returned AmpC inh no detg -55%.
For Cc1ccc(N2CC(C(=O)NCCN3CCOCC3)CC2=O)cc1C (configuration not stated) the results were AmpC inh detg 5%, AmpC inh no detg -18% and Sm TGR block -1%.
CC1CCC(NC(=O)CCS(=O)(=O)c2ccc3c(c2)NC(=O)CS3)CC1 (configuration not stated) was read as AmpC inh detg 5%, AmpC inh no detg -10% and Sm TGR block -1%.
`CC(=O)Nc1nonc1-c1nnc(SCC(=O)Nc2cc(C)cc(C)c2)n1-c1ccccc1` gave AmpC inh detg -2% and Sm TGR block -1%.
`Cc1cc(C)c2nc(SCC(=O)NC(=O)c3cccn3C)cc(C)c2c1` gave AmpC inh detg -3%, AmpC inh no detg -44% and Sm TGR block -14%.
Screening COc1ccc(-c2ccc(NCCN3CCOCC3)nn2)cc1OC returned AmpC inh detg -11%, AmpC inh no detg -10% and Sm TGR block 0%.
For COc1ccc(N2C(=O)CC(Nc3ccc(C(=O)O)cc3)C2=O)cc1OC (configuration not stated) the results were AmpC inh detg -7%, AmpC inh no detg -7% and Sm TGR block 22µM*.
`CCOc1cc(C2C3=C(CCCC3=O)NC3=C2C(=O)CCC3)cc(Cl)c1O` gave AmpC inh detg 0%, AmpC inh no detg -3% and Sm TGR block -10%[11.4 µM].
Screening Cc1ccc2[nH]c(=O)c(C(c3nnnn3CC3CCCO3)N3CCCc4ccccc43)cc2c1 (configuration not stated) returned AmpC inh detg -10%, AmpC inh no detg 58% and Sm TGR block -18%.
Screening Nc1ccncc1N returned AmpC inh detg inconclusive, AmpC inh no detg -13% and Sm TGR block -5%.
Cc1cccc(-c2nc(CS(=O)CC(=O)NC3CCCC3)c(C)o2)c1 (configuration not stated) was read as AmpC inh detg -9%, AmpC inh no detg -11% and Sm TGR block 13µM*.
For CC1=C(C(N)=O)C(c2cccs2)n2ncnc2N1 (configuration not stated) the results were AmpC inh detg 2%, AmpC inh no detg -1% and Sm TGR block -21%.
Screening COC(=O)CCC(NC(=O)c1cc(-c2ccc3c(c2)OCCO3)oc1C)C(=O)OC (configuration not stated) returned AmpC inh detg -8%, AmpC inh no detg 71% and Sm TGR block inconclusive.
COC(=O)c1[nH]c(C)c(/C(O)=C2\C(=O)C(=O)N(CCN(C)C)C2c2ccco2)c1C (configuration not stated) was read as AmpC inh detg -14%, AmpC inh no detg -21% and Sm TGR block inconclusive.
For COC(=O)c1n[nH]nc1-c1ccccc1 the results were AmpC inh detg -15%, AmpC inh no detg -7% and Sm TGR block 9%.
For CC(C)OC(=O)CSc1nnc2c(n1)[nH]c1ccc(F)cc12 the results were AmpC inh detg inconclusive, AmpC inh no detg -4%[11.4 µM] and Sm TGR block -7%.
CN1CC=C(/C=C/c2ccc(-c3ccccc3)cc2)CC1 was read as AmpC inh detg -12%, AmpC inh no detg 100% and Sm TGR block -34%.
`O=C(CC(c1ccc(F)cc1)c1ccco1)N1CCCC1` (configuration not stated) gave AmpC inh detg -10%, AmpC inh no detg 52% and Sm TGR block 14µM*.
For COc1ccc(-c2noc(CNC(=O)COc3cccc(C)c3C)n2)cc1 the results were AmpC inh detg 16% and Sm TGR block 3%.
CCN(CC)c1ccc(C2Nc3cccc4cccc(c34)N2)c(O)c1 was read as AmpC inh detg -3%, AmpC inh no detg -18% and Sm TGR block 22µM*.
For O=C1OC(c2ccc(Cl)cc2)=N/C1=C\C=C\c1ccco1 the results were AmpC inh detg -13%, AmpC inh no detg -30% and Sm TGR block 28µM*.
`COc1ccccc1/C=C/C1(C(=O)NC2CCCC2)CC(=O)N1c1ccccc1` (configuration not stated) gave AmpC inh detg -8%, AmpC inh no detg -1% and Sm TGR block 4%.
